Measured values: PubChem BioAssay (NCATS)
Inconclusive results are not listed. Calls of active or inactive are those of the source. Unless noted, the call rests on the fitted dose curve; in most records, active means well fitted curve in either direction with a large enough effect (not every such curve was filed as active); inconclusive means small, poorly fitted or top-dose-only effect, or another doubt; inactive means flat fitted curve, though single readings scatter.

Columns and labels:
[1] = AP1 Signaling Pathway (AID 357); conditions: ME-180 AP-1-bla reporter, EGF-induced, beta-lactamase ratio, 5 h; at 7.69 µM (top of the series) unless noted;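 further: ME-180 reporter cells stimulated with EGF at its EC50 level; on the % scale 0 is the no-effect control and ±100 the full control effect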
Method in brief: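 Read-out was the 460nm/530nm emission ratio (excitation 405nm) after CCF4 loading for 2.5 hours at room temperature. Cells carried an AP-1-driven beta-lactamase reporter, were stimulated with EC50 EGF plus compound for 5 hours, and AC50 values came from titrations.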

[2] = target: Cytochrome P450 1A2 (Homo sapiens) (UniProt P05177); assay: p450-cyp1a2 (AID 410; calls by dose curve; further: potency means the concentration at half of the fitted maximal effect;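 on activity change, negative = inhibition: -100% = full effect of reference inhibitor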)
Cytochrome P450 1A2 (Homo sapiens), sequence (P05177 whole entry, looked up): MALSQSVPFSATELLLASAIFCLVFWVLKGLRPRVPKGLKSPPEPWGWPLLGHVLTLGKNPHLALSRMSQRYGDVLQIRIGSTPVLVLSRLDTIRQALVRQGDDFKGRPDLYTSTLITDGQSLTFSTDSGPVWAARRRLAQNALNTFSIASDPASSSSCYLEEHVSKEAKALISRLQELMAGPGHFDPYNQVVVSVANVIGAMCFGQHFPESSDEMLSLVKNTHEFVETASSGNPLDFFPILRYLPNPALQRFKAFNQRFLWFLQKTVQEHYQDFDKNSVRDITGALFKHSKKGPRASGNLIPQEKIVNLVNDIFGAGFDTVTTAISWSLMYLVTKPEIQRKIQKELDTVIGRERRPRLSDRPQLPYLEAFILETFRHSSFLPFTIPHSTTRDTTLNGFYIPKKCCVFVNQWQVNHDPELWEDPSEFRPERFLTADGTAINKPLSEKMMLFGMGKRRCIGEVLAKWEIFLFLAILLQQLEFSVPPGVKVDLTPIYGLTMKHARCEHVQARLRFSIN
Method in brief: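 Human CYP1A2 (20nM) demethylated Luciferin-ME at its Km (100uM) in 100mM KPO4. After 10 min compound preincubation, NADPH regeneration ran the reaction 60 min at room temperature. Luciferin was read by luminescence, normalized to 57 uM furafylline.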

[3] = NFAT Signaling Pathway (AID 444); conditions: Jurkat NFAT-bla M1, carbachol, beta-lactamase ratio, 5 h; at 7.69 µM (top of the series) unless noted;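 further: carbachol stimulus at about its EC50 of 1 µM final; on the % scale 0 is the no-effect control and ±100 the full control effect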
Method in brief: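 Jurkat cells carrying an NFAT-driven β-lactamase reporter and co-transfected muscarinic M1 receptor were treated with compound plus carbachol (1 uM final, an EC50 level) for 5 h at 37 °C. CCF4 loading followed for 1 h at RT; 460/530 nm ratio gave %activity.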

[4] = Stat Signaling Pathway (AID 446); conditions: ME-180 (cervical carcinoma) SIE beta-lactamase reporter, IL-6 stimulated, 5 h; at 7.69 µM (top of the series) unless noted;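 further: ME-180 cervical cancer cells given 40 pM IL-6 alongside compound; SIE-controlled beta-lactamase reporter measured as 460/530 nm FRET emission ratio; on the % scale 0 is the no-effect control and ±100 the full control effect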
Method in brief: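 IL-6/STAT signaling read in ME-180 cells via an SIE beta-lactamase reporter. Stimulus was 40 pM IL-6 (its AC50) for 5 hrs, so both activation and inhibition register.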

[5] = target: Mitogen-activated protein kinase 10 (Mus musculus) (UniProt Q61831); assay: JNK3 AlphaScreen Assay (AID 530);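 further: kinase came from lysate of stimulated human HepG2 cells; signal reports phosphorylation of biotinylated GST-cJun 1-79 at Ser73 with 10 µM ATP; on the % scale 0 is the no-effect control and ±100 the full control effect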
Method in brief: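 JNK3 came from HepG2 lysates pre-activated with IL-1beta and TNF-alpha and phosphorylated biotinylated GST-cJun (1-79) at 10 uM ATP, pH 7.6, room temperature. Compounds were titrated. AlphaScreen signal used anti-phospho-cJun (Ser73) antibody.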

[6] = target: 3',5'-cyclic-AMP phosphodiesterase 4B (Homo sapiens) (UniProt Q07343); assay: qHTS Assay for Inhibitors of PDE-IV (AID 607; active means well fitted activation curve with a large enough effect in the main read-out, with a control signal flat, not every such curve was filed as active; further: % of control where 0% means no effect)
3',5'-cyclic-AMP phosphodiesterase 4B (Homo sapiens), sequence (Q07343 whole entry, looked up): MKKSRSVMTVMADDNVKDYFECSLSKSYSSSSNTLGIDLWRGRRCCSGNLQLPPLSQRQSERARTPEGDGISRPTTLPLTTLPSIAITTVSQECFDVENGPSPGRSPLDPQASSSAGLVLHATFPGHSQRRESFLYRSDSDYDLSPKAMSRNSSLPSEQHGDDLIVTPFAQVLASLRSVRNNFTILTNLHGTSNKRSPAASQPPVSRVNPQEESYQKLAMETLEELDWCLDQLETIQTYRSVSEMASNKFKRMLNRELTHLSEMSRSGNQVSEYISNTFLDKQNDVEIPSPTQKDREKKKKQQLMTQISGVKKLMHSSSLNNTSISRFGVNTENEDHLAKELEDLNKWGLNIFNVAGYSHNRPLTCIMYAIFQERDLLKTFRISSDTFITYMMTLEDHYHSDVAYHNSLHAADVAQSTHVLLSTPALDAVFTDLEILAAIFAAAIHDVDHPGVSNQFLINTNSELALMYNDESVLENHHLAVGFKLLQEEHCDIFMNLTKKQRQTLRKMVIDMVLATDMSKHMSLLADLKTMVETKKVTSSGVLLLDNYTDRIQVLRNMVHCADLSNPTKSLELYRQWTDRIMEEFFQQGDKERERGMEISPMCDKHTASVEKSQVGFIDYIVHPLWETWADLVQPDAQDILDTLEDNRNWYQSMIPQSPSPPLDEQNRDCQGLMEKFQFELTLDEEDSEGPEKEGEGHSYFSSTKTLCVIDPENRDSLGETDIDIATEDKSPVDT
Method in brief: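 Live HEK293 cells with a modified cyclic nucleotide-gated (CNG) channel report intracellular cAMP via membrane-potential dye fluorescence (ex 535/em 590 nm). Endogenous PDE-IV was targeted. Compounds were tested at up to 22.9 uM final; RO 20-1724 100 uM served as control.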

[7] = target: Cytochrome P450 2C9 (Homo sapiens) (UniProt P11712); assay: qHTS Assay for Inhibitors and Substrates of Cytochrome P450 2C9 (AID 883; active means well fitted curve in the direction sought with a large enough effect; an effect the other way counts as inactive or inconclusive; further: on the % scale 0 is the no-effect control and ±100 the full control effect; nearly all actives have a fitted effect of over 60% in size)
Cytochrome P450 2C9 (Homo sapiens), sequence (P11712 whole entry, looked up): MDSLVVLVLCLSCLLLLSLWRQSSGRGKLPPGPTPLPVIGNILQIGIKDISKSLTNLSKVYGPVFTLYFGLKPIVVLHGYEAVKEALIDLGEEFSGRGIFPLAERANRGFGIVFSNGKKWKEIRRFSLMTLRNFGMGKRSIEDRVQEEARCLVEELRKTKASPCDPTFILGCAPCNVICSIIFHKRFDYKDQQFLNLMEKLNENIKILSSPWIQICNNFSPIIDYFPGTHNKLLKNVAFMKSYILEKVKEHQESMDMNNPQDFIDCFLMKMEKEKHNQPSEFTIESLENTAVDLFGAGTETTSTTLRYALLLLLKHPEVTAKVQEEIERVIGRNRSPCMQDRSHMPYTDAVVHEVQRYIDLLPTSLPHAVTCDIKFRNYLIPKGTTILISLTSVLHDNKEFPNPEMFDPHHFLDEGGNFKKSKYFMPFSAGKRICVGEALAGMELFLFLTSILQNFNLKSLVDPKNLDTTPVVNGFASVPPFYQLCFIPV
Method in brief: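 A luminogenic readout tracked human CYP2C9 (10nM) converting deoxyluciferin (100uM, at KM) in 25mM KPO4 during 60 min at 37C with regenerated NADPH. Values normalized to 57uM sulphaphenazole as complete inhibition.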

[8] = target: Cytochrome P450 2D6 (Homo sapiens) (UniProt P10635); assay: qHTS Assay for Inhibitors and Substrates of Cytochrome P450 2D6 (AID 891; active means well fitted curve in the direction sought with a large enough effect; an effect the other way counts as inactive or inconclusive;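 further: luciferin methyl ether substrate demethylated by CYP2D6 with NADPH regeneration; on the % scale 0 is the no-effect control and ±100 the full control effect; nearly all actives have a fitted effect of over 60% in size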)
Cytochrome P450 2D6 (Homo sapiens), sequence (P10635 whole entry, looked up): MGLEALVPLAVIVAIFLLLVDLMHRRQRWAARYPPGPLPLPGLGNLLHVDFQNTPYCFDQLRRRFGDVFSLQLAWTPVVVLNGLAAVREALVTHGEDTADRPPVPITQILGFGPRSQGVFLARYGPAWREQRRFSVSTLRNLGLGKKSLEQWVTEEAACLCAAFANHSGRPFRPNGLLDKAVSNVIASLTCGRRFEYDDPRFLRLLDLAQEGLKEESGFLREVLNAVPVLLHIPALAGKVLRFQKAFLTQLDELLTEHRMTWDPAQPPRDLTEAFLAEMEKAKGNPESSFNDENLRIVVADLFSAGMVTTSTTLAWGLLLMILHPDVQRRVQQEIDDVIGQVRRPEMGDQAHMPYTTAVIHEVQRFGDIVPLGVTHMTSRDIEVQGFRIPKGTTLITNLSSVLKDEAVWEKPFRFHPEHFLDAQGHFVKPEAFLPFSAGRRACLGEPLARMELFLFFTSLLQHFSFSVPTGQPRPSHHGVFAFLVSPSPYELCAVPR
Method in brief: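 Human CYP2D6 (5 nM) with 30 uM Luciferin-ME EGE (at Km) in 100 mM KPO4, compound preincubated 10 min, then NADPH regeneration system for 60 min at room temperature. Luciferin read by luminescence; normalized to 1.43 uM quinidine.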

[9] = target: Cytochrome P450 2C19 (Homo sapiens) (UniProt P33261); assay: qHTS Assay for Inhibitors and Substrates of Cytochrome P450 2C19 (AID 899; active means well fitted curve in the direction sought with a large enough effect; an effect the other way counts as inactive or inconclusive; further: on the % scale 0 is the no-effect control and ±100 the full control effect; nearly all actives have a fitted effect of over 60% in size)
Cytochrome P450 2C19 (Homo sapiens), sequence (P33261 whole entry, looked up): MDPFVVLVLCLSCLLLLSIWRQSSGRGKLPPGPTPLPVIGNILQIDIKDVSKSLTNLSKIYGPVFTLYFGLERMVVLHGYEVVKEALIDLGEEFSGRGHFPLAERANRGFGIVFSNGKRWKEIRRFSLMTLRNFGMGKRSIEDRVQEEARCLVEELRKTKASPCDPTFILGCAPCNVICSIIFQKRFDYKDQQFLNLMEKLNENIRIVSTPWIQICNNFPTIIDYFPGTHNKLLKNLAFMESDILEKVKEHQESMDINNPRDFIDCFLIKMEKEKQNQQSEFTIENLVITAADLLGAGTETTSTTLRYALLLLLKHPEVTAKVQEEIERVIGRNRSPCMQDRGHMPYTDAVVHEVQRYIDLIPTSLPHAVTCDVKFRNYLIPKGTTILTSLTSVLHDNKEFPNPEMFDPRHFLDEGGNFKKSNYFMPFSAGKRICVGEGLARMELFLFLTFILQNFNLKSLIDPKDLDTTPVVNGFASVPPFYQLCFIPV
Method in brief: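 NADPH-dependent conversion of Luciferin-H EGE (10uM, at KM) by 5nM enzyme in 50mM KPO4, 60 min at 37C following 10 min compound preincubation. Stopped with luciferin detection buffer; luminescence read after 20 min.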

[10] = target: Glucocorticoid receptor (Homo sapiens) (UniProt P04150); assay: GR-GFP Redistribution (AID 450;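 active means compounds whose dose series gives a full or clear partial fitted curve of increased nuclear translocation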; further: potency means the concentration at half of the fitted maximal effect); conditions: U2OS GR-GFP nuclear translocation, laser cytometry, 2 h
Glucocorticoid receptor (Homo sapiens), sequence (P04150 whole entry, looked up, the tested form may be a part): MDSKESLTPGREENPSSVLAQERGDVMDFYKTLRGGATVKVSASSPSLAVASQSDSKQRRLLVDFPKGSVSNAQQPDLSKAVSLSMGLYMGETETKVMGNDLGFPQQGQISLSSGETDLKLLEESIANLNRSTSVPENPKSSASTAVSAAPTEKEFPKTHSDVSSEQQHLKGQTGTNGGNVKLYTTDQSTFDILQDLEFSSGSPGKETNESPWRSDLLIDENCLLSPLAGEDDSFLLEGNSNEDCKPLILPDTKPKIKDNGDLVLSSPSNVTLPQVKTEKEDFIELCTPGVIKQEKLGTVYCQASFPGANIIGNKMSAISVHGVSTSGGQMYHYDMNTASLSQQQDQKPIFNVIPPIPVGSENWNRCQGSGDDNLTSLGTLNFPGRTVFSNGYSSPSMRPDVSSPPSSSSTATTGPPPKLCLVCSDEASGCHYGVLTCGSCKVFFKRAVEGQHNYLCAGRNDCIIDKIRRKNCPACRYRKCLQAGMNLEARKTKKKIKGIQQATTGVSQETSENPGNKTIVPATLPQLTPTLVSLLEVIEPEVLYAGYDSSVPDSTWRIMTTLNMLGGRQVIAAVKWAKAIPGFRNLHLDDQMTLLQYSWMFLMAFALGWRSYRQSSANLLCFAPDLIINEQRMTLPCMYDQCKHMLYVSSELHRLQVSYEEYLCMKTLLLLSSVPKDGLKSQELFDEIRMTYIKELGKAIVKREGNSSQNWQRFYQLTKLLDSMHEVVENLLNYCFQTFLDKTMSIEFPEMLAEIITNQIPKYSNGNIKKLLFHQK

[11] = target: Glucocorticoid receptor (Homo sapiens) (UniProt P04150); assay: GR-EFC Redistribution (AID 451; calls by dose curve; further: potency means the concentration at half of the fitted maximal effect); conditions: CHO-K1 GR-EFC translocation, beta-gal luminescence, 2 h
Method in brief: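 CHO-K1 cells stably expressing nuclear-localized β-gal enzyme acceptor and GR fused C-terminally to the enzyme donor fragment; ligand-driven nuclear translocation restores β-gal by complementation. Compounds titrated up to 46 uM final, 2 h at 37 °C; luminescence read.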

[12] = target: Guanine nucleotide-binding protein G(i) subunit alpha-1 (Homo sapiens) (UniProt P63096); assay: qHTS Assay for Inhibitors of RGS12 GoLoco Motif Activity (Green Fluorophore) (AID 879; active means well fitted curve in the direction sought with a large enough effect; an effect the other way counts as inactive or inconclusive;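 further: 0% = labeled peptide with Gαi1 and full inhibition = labeled peptide alone without protein; negative values mean loss of peptide binding seen as reduced polarization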)
Guanine nucleotide-binding protein G(i) subunit alpha-1 (Homo sapiens), sequence (P63096 whole entry, looked up): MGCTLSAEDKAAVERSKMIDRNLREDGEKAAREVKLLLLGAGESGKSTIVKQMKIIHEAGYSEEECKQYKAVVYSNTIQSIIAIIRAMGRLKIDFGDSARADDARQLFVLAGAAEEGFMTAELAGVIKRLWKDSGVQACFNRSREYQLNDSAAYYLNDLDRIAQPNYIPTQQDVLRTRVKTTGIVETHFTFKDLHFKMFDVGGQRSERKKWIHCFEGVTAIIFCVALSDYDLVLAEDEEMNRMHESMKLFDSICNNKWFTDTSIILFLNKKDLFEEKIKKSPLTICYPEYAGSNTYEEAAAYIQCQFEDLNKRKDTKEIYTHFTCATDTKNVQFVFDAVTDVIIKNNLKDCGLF
Method in brief: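 Fluorescence polarization assay: 50 nM Gαi1 with 10 nM FITC-labeled RGS12 GoLoco peptide in 10 mM Tris pH 7.5, 150 mM NaCl, 0.1 mM GDP, 0.05% NP40, 10 min at room temperature with compound.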

[13] = target: Cytochrome P450 3A4 (Homo sapiens) (UniProt P08684); assay: qHTS Assay for Activators of Cytochrome P450 3A4 (AID 885; active means well fitted curve in the direction sought with a large enough effect; an effect the other way counts as inactive or inconclusive; further: nearly all actives have a fitted effect of over 65% in size)
Cytochrome P450 3A4 (Homo sapiens), sequence (P08684 whole entry, looked up): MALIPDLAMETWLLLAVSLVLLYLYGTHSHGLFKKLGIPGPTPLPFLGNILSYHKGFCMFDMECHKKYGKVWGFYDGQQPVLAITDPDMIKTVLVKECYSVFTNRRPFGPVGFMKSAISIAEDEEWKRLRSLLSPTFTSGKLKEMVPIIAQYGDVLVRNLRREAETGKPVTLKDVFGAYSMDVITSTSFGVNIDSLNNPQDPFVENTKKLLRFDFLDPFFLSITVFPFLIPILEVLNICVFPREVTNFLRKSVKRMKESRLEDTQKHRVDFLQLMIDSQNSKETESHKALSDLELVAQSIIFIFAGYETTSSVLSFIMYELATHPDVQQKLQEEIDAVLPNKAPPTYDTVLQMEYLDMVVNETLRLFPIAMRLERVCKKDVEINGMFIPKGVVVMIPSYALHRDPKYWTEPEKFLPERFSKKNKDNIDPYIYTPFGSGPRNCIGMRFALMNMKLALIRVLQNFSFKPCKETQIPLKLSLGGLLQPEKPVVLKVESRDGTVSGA
Method in brief: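 Quantitative HTS format: compounds preincubated with 20nM human CYP3A4 and Luciferin-PPXE substrate at KM, reaction started by NADPH regeneration, stopped after 60 min, luciferase luminescence read 20 min later.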

[14] = qHTS Assay for Identification of Small Molecule Agonists for Thrombopoietin (TPO) Signaling Pathway (AID 917; active means well fitted curve in the direction sought with a large enough effect; an effect the other way counts as inactive or inconclusive; further: on the % scale 0 is the no-effect control and ±100 the full control effect)
Method in brief: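 Activators of TPO signaling were sought in murine Ba/F3 cells transfected with the human receptor, using a luciferase gene driven by the Glycoprotein IIb promoter; 24-hr compound exposure at 37 C alongside 26 pM TPO, in IL-3-free medium.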

[15] = target: Muscarinic acetylcholine receptor M1 (Rattus norvegicus) (UniProt P08482); assay: qHTS Assay for Antagonists of Acetylcholine Muscarinic M1 Receptor: Kinetic Measurement of Intracellular Calcium Response (AID 943; active means well fitted curve in the direction sought with a large enough effect; an effect the other way counts as inactive or inconclusive;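 further: Fluo-4 calcium signal as peak divided by basal fluorescence over 4 min; nearly all actives have a fitted effect of over 75% in size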)
Muscarinic acetylcholine receptor M1 (Rattus norvegicus), sequence (P08482 whole entry, looked up): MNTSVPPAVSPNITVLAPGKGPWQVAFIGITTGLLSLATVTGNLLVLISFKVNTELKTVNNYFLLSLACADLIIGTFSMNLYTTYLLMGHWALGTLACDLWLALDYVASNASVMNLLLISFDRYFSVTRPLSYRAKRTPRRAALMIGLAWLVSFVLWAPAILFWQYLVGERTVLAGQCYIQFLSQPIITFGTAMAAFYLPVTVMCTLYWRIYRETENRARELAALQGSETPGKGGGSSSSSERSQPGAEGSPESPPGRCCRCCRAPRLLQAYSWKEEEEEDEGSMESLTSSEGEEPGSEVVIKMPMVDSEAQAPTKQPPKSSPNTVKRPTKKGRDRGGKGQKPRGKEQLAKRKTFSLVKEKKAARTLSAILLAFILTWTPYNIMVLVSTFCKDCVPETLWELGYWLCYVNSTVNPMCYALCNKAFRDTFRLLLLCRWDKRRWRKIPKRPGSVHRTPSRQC
Method in brief: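 CHO cells stably expressing rat M1 were loaded with no-wash Fluo-4 dye for 1 h at 37C, pre-incubated 10 min with compound, then challenged with EC80 carbachol (100 nM final); kinetic calcium read 4 min, peak/basal ratio.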

[16] = target: Muscarinic acetylcholine receptor M1 (Rattus norvegicus) (UniProt P08482); assay: qHTS Assay for Antagonists of Acetylcholine Muscarinic M1 Receptor: Measurement of IP-One Response (AID 944; active means well fitted curve in the direction sought with a large enough effect; an effect the other way counts as inactive or inconclusive; further: nearly all actives have a fitted effect of over 75% in size)
Method in brief: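 CHO cells expressing rat M1 receptor, recovered overnight, were pre-incubated 10 min with compound, then stimulated 30 min with carbachol at EC80 (200 nM) in LiCl-containing buffer, pH 7.4. IP1 accumulation was read by HTRF (620/665 nm).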

[17] = target: Pyruvate kinase (Leishmania mexicana) (UniProt Q27686); assay: qHTS Validation Assay for Inhibitors of Leishmania Mexicana Pyruvate Kinase (AID 945; active means well fitted curve in the direction sought with a large enough effect; an effect the other way counts as inactive or inconclusive;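 further: 0% = DMSO only neutral control wells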)
Method in brief: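 Mutant LmPYK (E451W), 0.2 nM, plus 0.5 mM PEP and 0.1 mM ADP in 50 mM imidazole pH 7.2 containing 0.01% Tween 20 and 0.05% BSA. Incubated 1 h at room temperature; luminescence via PKLight, normalized to DMSO.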

[18] = target: Pyruvate kinase PKM (Homo sapiens) (UniProt P14618); assay: qHTS Assay for Activators of Human Muscle Pyruvate Kinase (AID 954; active means well fitted curve in the direction sought with a large enough effect, not every such curve was filed as active;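 further: 0% = uninhibited enzyme and -100% = no enzyme or full thiadiazolimine inhibition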)
Method in brief: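 Enzyme was run at intermediate activity so both inhibitors and activators could be detected. ATP formed from ADP and PEP by 0.1 nM human PKM2 during a 1 h room-temperature incubation was quantified by coupled luciferase luminescence.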

[19] = target: Alpha-galactosidase A (Homo sapiens) (UniProt P06280); assay: Counterscreen for Glucocerebrosidase Inhibitors: qHTS Assay for Human alpha-Galactosidase at pH 4.5 (AID 992; active means well fitted curve in the direction sought with a large enough effect; an effect the other way counts as inactive or inconclusive; further: 0% is about no effect)
Method in brief: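 Read-out is 4-methylumbelliferone fluorescence (365 nm excitation, 440 nm emission) after a pH 10 NaOH/glycine stop. Reactions held 2 nM enzyme and 80 uM substrate at pH 4.5 for 20 min at room temperature.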

[20] = target: alpha-glucosidase (Oryza sativa, rice) (UniProt Q653V4); assay: Counterscreen for Glucocerebrosidase Inhibitors: qHTS Assay for Rice alpha-Glucosidase at pH 5.0 (AID 997; active means well fitted curve in the direction sought with a large enough effect; an effect the other way counts as inactive or inconclusive;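 further: 0% = full activity with enzyme and -100% = basal without enzyme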)
Method in brief: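 Rice alpha-glucosidase (4 nM final) with 400 uM 4-methylumbelliferyl-alpha-D-glucopyranoside in citrate buffer pH 5.0, 20 min at room temperature, stopped at pH 10; fluorescence 365/440 nm, compounds 0.7 nM–77 uM, AC50 from Hill fits.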

Nc1ccn([C@H]2CC[C@H](CO)O2)c(=O)n1
inactive: activity change, negative = inhibition [1] 15.8% [at 38 µM] | Potency [2] | activity change, negative = inhibition [3] 5.71% [at 38 µM] | activity, negative = inhibition [4] -0.228% [at 38 µM] | Potency [5] | Potency [6] | Potency [7] | Potency [8] | Potency [9]

C[C@H]1C[C@@H]2[C@H]3CCC4=CC(=O)C=C[C@@]4(C)[C@@]3(Cl)[C@@H](O)C[C@]2(C)[C@]1(OC(=O)c1ccco1)C(=O)CCl
inactive: activity change, negative = inhibition [1] -22% [at 17.2 µM] | activity change, negative = inhibition [3] -27.1% [at 17.2 µM] | activity, negative = inhibition [4] -1.49% [at 17.2 µM] | Potency [5] | Potency [6]
active: Potency [2] 5.01 µM

C=C[C@@]1(C)CC(=O)[C@@]2(O)[C@@]3(C)[C@H](O)CCC(C)(C)[C@@H]3[C@H](O)[C@H](OC(C)=O)[C@]2(C)O1
inactive: activity change, negative = inhibition [1] -15.8% [at 38 µM] | Potency [2] | activity change, negative = inhibition [3] 5.97% [at 38 µM] | activity, negative = inhibition [4] 9.83% [at 38 µM] | Potency [10] > 46 µM | Potency [11] > 46 µM | outcome [12] | Potency [13] | Potency [8] | outcome [14] | Potency [15] | Potency [16] | outcome [17] | outcome [18] | outcome [19] | Potency [20]

N[C@H](CS(=O)O)C(=O)O
inactive: activity change, negative = inhibition [1] 9.5% [at 38 µM] | Potency [2] | activity change, negative = inhibition [3] 10.5% [at 38 µM] | activity, negative = inhibition [4] 17.2% [at 38 µM] | Potency [10] > 46 µM | Potency [11] > 46 µM | Potency [6] | Potency [7] | Potency [8] | Potency [9]

CCn1cc(C(=O)O)c(=O)c2ccc(Cc3ccccc3)nc21
inactive: activity change, negative = inhibition [1] -7.45% [at 38 µM] | Potency [2] | activity change, negative = inhibition [3] 2.79% [at 38 µM] | activity, negative = inhibition [4] 8.13% [at 38 µM] | Potency [10] > 46 µM | Potency [11] > 46 µM | Potency [7] | Potency [8] | Potency [9]

C[C@@]12CCC(=O)C=C1CC[C@H]1[C@H]3CC[C@](O)(C(=O)CO)[C@]3(C)CC[C@@H]12
active: Potency [10] 0.114 µM
inactive: activity change, negative = inhibition [1] 16% [at 38 µM] | Potency [2] | activity change, negative = inhibition [3] -2.8% [at 38 µM] | activity, negative = inhibition [4] -40.3% [at 38 µM] | Potency [5] | Potency [6] | Potency [7] | Potency [8]
